Hits are enriched below; roughly 0.95% of the tested compounds scored in any of these assays.
FBPA Giardia inh – blocks Giardia fructose-bisphosphate aldolase activity; purified Giardia FBPA; 0.71% of 290,000 active; Potency, µM (titrated, usually from 59.6 µM), for inactives: at the top dose activity, negative = inhibition, most hits filed as inhibitors; also: potency is read from the fitted curve at half-maximal effect; % is scaled to controls: 0 for no effect and ±100 for the full control effect; nearly all actives have a fitted effect of over 55% in size
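40 nM FBPA preincubated 10 min at RT with compound (up to 57.5 uM final), then substrate plus GAPDH/TPI/NAD/arsenate coupling and diaphorase/resazurin added. Fluorescence read after 20 min at RT, 525/598 nm.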
LmPK inhibitor – LmPK (Leishmania mexicana) enzyme inhibition. Q27686. 0.37% of 290,000 active. AID 1721. purified LmPK, Kinase-Glo ATP luminescence, 1 h. Potency, µM (doses to about 57.5 µM), without a hit: top-dose activity change, negative = inhibition, most hits filed as inhibitors; also: potency is read from the fitted curve at half-maximal effect; % is scaled to controls: 0 for no effect and ±100 for the full control effect
Target sequence (Q27686 whole entry, looked up): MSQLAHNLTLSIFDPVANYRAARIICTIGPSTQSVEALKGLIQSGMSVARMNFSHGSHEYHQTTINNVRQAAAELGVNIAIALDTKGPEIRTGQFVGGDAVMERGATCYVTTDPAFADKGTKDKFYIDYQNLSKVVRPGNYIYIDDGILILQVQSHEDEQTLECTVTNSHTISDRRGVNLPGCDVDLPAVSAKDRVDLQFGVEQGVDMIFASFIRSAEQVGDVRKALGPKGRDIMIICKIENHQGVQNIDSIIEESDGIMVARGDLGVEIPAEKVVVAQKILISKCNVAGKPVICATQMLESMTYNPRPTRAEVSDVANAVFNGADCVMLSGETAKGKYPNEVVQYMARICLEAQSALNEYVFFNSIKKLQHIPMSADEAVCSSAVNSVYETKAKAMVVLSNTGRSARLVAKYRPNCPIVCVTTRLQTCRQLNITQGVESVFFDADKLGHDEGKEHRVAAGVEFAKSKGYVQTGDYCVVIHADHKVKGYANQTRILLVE
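ATP generated from ADP (0.1 mM) and PEP (0.5 mM) by 0.1 nM LmPK over 1 h at room temperature (pH 7.2 imidazole buffer) was detected by coupled luciferase luminescence. Values were normalized to uninhibited and no-enzyme wells.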
TbPYK inhibitor – inhibitors of Trypanosoma brucei pyruvate kinase; Q57TT1; TbPYK enzyme, Kinase-Glo Plus ATP luminescence, 45 min; Potency, µM (top dose mostly 76.8 µM), without a hit: top-dose activity, negative = inhibition, most hits filed as inhibitors; 0.12% of 410,000 active; AID 624173; also: potency is read from the fitted curve at half-maximal effect; % is scaled to controls: 0 for no effect and ±100 for the full control effect; nearly all actives have a fitted effect of over 50% in size
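Activity of T. brucei pyruvate kinase was followed by Kinase-Glo Plus luminescence after the enzyme reacted 45 min at room temperature with 130 uM ADP (final) and substrate. Test compounds were added before ADP at multiple concentrations.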
RE007 growth inh – less growth of the S. pombe RE007 Vpr strain | S. pombe RE007 Vpr strain, BacTiter-Glo ATP luminescence, 24 h | Potency, µM (titrated, usually from 92.2 µM), for inactives: at the highest dose activity change, negative = less growth, usual class: inhibitors | 0.21% of 360,000 active; active = well fitted falling curve with a large enough effect; inconclusive = small, poorly fitted or top-dose-only effect; inactive = no such curve, though single readings can be large or run the other way; also: potency is read from the fitted curve at half-maximal effect; % is scaled to controls: 0 for no effect and ±100 for the full control effect; nearly all actives have a fitted effect of over 50% in size
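Fission yeast strain RE007, carrying one chromosomally integrated HIV-1 vpr copy, was seeded at OD 0.01 in PMG+AL medium with 23 nL pinned compound. After 24 h at 30 °C and 99% humidity, viability was read by BacTiter-Glo luminescence.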
LmPK confirm – Confirms inhibition of Leishmania mexicana pyruvate kinase; shares compounds with LmPK inhibitor; purified LmPK, Kinase-Glo ATP luminescence, 1 h; Potency, µM (doses to about 57.5 µM), inactives show at the top dose activity change, negative = inhibition, hits mostly inhibitors; 40% of 150 active; AID 2559;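 active = compounds giving a full or partial concentration-response curve, as inhibitors or activators; inconclusive = weak, top-dose-only or unclear curve responses; inactive = no response at any tested dose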
* hit, by the source's call; ? = inconclusive; . = no result given; [ ] = dose if it differs, or a comment. Unless noted, calls follow the shape of the dose curve; as a rule, active = well fitted curve in the direction sought with a large enough effect; inconclusive = small, poorly fitted or top-dose-only effect, or another doubt; inactive = no such curve, though single readings can be large; an effect the other way counts as inactive or inconclusive.

SMILES | FBPA Giardia inh | LmPK inhibitor | TbPYK inhibitor | RE007 growth inh | others
Cc1ccc(S(=O)(=O)N(Cc2n[nH]c(=S)n2-c2ccccc2)c2cccc(Cl)c2)cc1 | 18% | -20% | ? | 3%
Oc1ccc(/C=N/n2c3ccccc3c3ccccc32)cc1 | -5% | 7% | 5% | 32µM*
COC1=C(c2ccccc2)C(=O)c2ccccc2C1=O | ? | -5% | -18% | ?
CNC(=S)N(Cc1ccc(OC)cc1)C1CC(=O)N(c2ccc(Cl)cc2)C1=O (stereo unspecified) | 6% | 3% | -12% | .
CC(=O)Oc1cccc(N2C(=O)C3C(C2=O)C2C=CC3C23CC3)c1 (stereo unspecified) | 3% | -3% | -25% | -1%
O=c1c2ccccc2cnn1-c1nc2ccccc2[nH]1 | -14% | 2.2µM* | 13µM* | ? | LmPK confirm=3.3µM*
S=c1[nH]nc(-c2ccc(Br)cc2)n1-c1ccc(Br)cc1 | 29% | ? | ? | -4%
Nc1nonc1C(=O)NCCN=Cc1cc(Cc2ccccc2)cc(Br)c1O | 4% | -6% | 5% | 16µM*
Cc1occc1C(=O)O/N=C(\N)c1ccccc1 | 0% | 3.5µM* | ? | ? | LmPK confirm=10µM*
Cc1c(Cl)ccc2sc(N3CCN(C(=O)CS(=O)(=O)c4ccccc4)CC3)nc12 | . | . | 2% | .
O=C(c1ccccc1)n1c(=S)nc2ccccn21 | 4% | 4.5µM* | ? | -26% | LmPK confirm=18µM*
Cc1ccc(/C=N/Nc2ccc3ccccc3n2)o1 | -21% | ? | -9% | 10%
Oc1cc2ccccc2cc1-c1n[nH]c(=S)n1Cc1ccco1 | -21% | ? | ? | 3%
Nc1ncnc2c1ncn2[C@@H]1O[C@H](COP(=O)(O)O)[C@@H](O)[C@H]1O | -3% | 10µM* | ? | ? | LmPK confirm=6.5µM*
CCn1c(-c2ccccc2Cl)nn(CC(=O)Nc2ccc(OC)cc2)c1=S | -10% | -5% | 0% | -9% | LmPK confirm=11%
CC(=O)N(C)C | 4% | . | . | .
O=C1c2ccccc2C(=O)C1c1ccnc2ccccc12 | -1% | 7.1µM* | -14% | -8% | LmPK confirm=?
C=CC(=O)Oc1ccc(N2Cc3ccccc3C2=O)cc1 | . | . | -28% | 7.9µM*
S=C(NCc1ccccc1)NCc1ccco1 | 1% | 1% | -8% | -3%
Nc1cc2sc(-c3ccc(C(=O)O)cc3)nc2cc1Cl | -30% | 16µM* | ? | ?
CO[C@H]1COC(=O)[C@H](C)NC(=O)C/C=C\[C@@H](C)[C@H](OC)COC(=O)[C@@H](OCc2ccccc2)/C=C\[C@@H]1C | 0%[12.9 µM] | . | . | .
COc1ccc(-c2cc3nc(C)cc(N)n3n2)cc1 | -6% | 3.5µM* | 22µM* | 16µM* | LmPK confirm=5.8µM*
Cc1ccc(Oc2ccccc2/C=C2\SC(=O)N(C)C2=O)cc1 | 0% | -5% | -2% | -7% | LmPK confirm=-4%
COc1ccc(OC)c2[nH]c(=O)c(CCNS(=O)(=O)c3ccc(C)cc3)cc12 | ? | 2% | 3% | 3% | LmPK confirm=5%
COC(=O)[C@]12CCC(C)(C)C[C@@H]1[C@@H]1C(=O)C=C3[C@@]4(C)C=C(C#N)C(=O)C(C)(C)[C@@H]4CC[C@@]3(C)[C@]1(C)CC2 | . | . | 1% | .
SMILES | FBPA Giardia inh | LmPK inhibitor | TbPYK inhibitor | RE007 growth inh | others
COCCn1c(=O)c(-c2cccc(C#N)c2)nc2cnc(N3CCOCC3)nc21 | -5% | . | . | .
CC(=O)Nc1ccc(C(=O)NNC(=O)CCc2ccccc2)cc1 | 6% | -4% | -7% | -11% | LmPK confirm=4%
CN(C)CCOC1=Cc2ccccc2Sc2ccc(Cl)cc21 | . | . | -4% | .
Cc1cc(C)c2cc(C#N)c(NCCOC(=O)c3ccccc3C)nc2c1 | -7% | 0% | 4% | -6% | LmPK confirm=2%
CN(Cc1ccon1)Cc1cn(C)nc1-c1cccc(Cl)c1 | ? | 13µM* | 3% | -22% | LmPK confirm=-7%
COc1cccc(-c2nc3ccccc3s2)c1 | -3% | 10µM* | -19% | ? | LmPK confirm=?
CCc1n[nH]c(=S)n1/N=C/c1ccc2c(c1)OCO2 | -13% | -14% | ? | -1% | LmPK confirm=-1%
Cc1cc(C)c(S(=O)(=O)n2ccc(-c3ccc(OCCN(C)c4ccccn4)cc3)n2)c(C)c1 | 4% | 3% | -5% | -4% | LmPK confirm=2%
Nc1ncnc2c1ncn2C1OC(COP(=O)(O)O)C(O)C1O (stereo unspecified) | 17% | 16µM* | -23% | ? | LmPK confirm=5.8µM*
COC(=O)CSC1=NS(=O)(=O)c2ccccc21 | 3% | 5µM* | 22µM* | -17% | LmPK confirm=?
